Measurements: PubChem BioAssay AID977621 (Broad Institute, 2014)
Screen size: about 1,900 compounds; fewer than 10 were called active. Another 6% or so got no clear call; they are omitted.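 The calls were made as follows: active = Wild-type ribosome reporter drop at least double the humanized mutant ribosome reporter drop, growth loss under a set limit; inconclusive = no clear call, values can overlap the other calls; inactive = the rest.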 Not all results are given here.

test: growth inhibition of wild-type GFP E. coli, dose response, H69 mutant RFP, cherry-pick (AID 977621);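 also: wild-type GFP and H69 mutant RFP strains grown together 50/50 in each well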; conditions: E. coli wild-type GFP strain growth, fluorescence, 24 h; series mostly up to 50 µM

outcome, inactive:
O=C(Nc1cccc(Cl)c1)N1C[C@@H]2[C@H](c3ccccc31)[C@H](CO)N2Cc1ccncc1
CNC(=O)c1ccsc1NC(=O)c1ccc(S(=O)(=O)N2CCc3ccccc32)cc1
Cc1ccccc1S(=O)(=O)NC(=O)C1(C)CCN1C(=O)C1(c2ccc(Cl)cc2)CC1 (configuration not stated)
CCc1c(N=O)c(-c2ccccc2)n(O)[n+]1[O-]
CCc1cc2cc(OC)ccc2nc1SCC(=O)Nc1cc(OC)c(OC)cc1C(=O)O
CC1CCCC(NC(=O)COC(=O)[C@@H]2CC(O)CN2S(=O)(=O)c2ccc3c(c2)OCCO3)C1C (some centres not stated)
Cn1cc(CCC(=O)NCc2ccc3c(c2)OCO3)c2ccccc21
C[C@@H](Nc1nc(-c2ccccc2)nc2c1oc1ccccc12)C(=O)O
CC(=O)Nc1ccc(CNc2nc(NCCN(C)C)nc3cc(-c4ccccc4)sc23)cc1
Fc1cccc(Cl)c1CSc1ccc(-c2ccco2)nn1
Cc1ccc(C(=O)NCC(=O)OCC(=O)Nc2cccc(S(=O)(=O)N3CCCC3)c2)cc1C
Cc1cc(C)cc(NC(=O)c2cccc(NC(=O)C3C4CC5OC(=O)C3C5C4)c2)c1 (configuration not stated)
Cc1ccc(OCCCC(=O)NC(C)c2ccccc2)c(C)c1 (configuration not stated)
Cc1nn(C(C)(C)C)c(OC(=O)CC(C)C)c1S(=O)(=O)c1ccccc1
O=C(NCCc1csc(-c2ccccc2)n1)c1ccccc1F
Cc1cccc(NC(=O)c2nc(S(=O)(=O)Cc3ccccc3)ncc2Cl)c1
Cc1ccc(-c2c[n+](CC(=O)Nc3ccccc3)c3n2CCC3)cc1
COc1ccc(C(C)=O)cc1COc1ccc(Cl)c(C)c1
COc1cccc(S(=O)(=O)N2CCCCN3[C@H](C2)[C@H](c2ccc(C#CC(C)C)cc2)[C@@H]3CO)c1
COc1ccc2c(c1)c1ncn(Cc3ccccn3)c(=O)c1n2C
O=C(Nc1nnc(Cc2ccc(Cl)cc2)s1)c1ccncc1
Cc1ccc2c(N)c(C(=O)c3ccccc3)sc2n1
Cc1onc(-c2ccccc2Cl)c1C(=O)OCC(=O)c1ccccc1
COc1ccc(CN(C)C[C@H]2Oc3ccc(NS(=O)(=O)c4ccc(Cl)cc4)cc3CC(=O)N([C@@H](C)CO)C[C@H]2C)cc1
Cc1ccc(F)c(NC(=O)CCOc2ccccc2C)c1
COc1ccccc1N1CCN(Cc2ccc(OC)c3ccccc23)CC1
CC1CCCN(c2ccc(C(=O)NCCc3ccccc3)cn2)C1 (configuration not stated)
COc1ccc(C2=NN(C(=O)c3cccnc3)C(c3ccccc3)C2)cc1 (configuration not stated)
Cc1ncoc1C(=O)NCCC(c1ccccc1)c1ccccc1
OCCN(Cc1ccccc1)Cc1ccc(Cl)cc1
Cc1ccccc1-n1nnnc1SCCCC(=O)c1ccc(F)cc1
CCN(CC)C(=O)c1sc2nc(-c3ccccc3)ccc2c1N
CCn1c(NC(=O)c2nn(C)cc2Br)nc2ccccc21
Cc1ccc(S(=O)(=O)N2CC(=O)Nc3ccccc32)cc1C
COC(=O)c1cc(C)sc1NC(=O)CC1Nc2ccccc2NC1=O (configuration not stated)
O=C(NCCc1ccccc1)c1cccc(NC(=O)c2ccccc2)c1
C[C@@H]1CN([C@@H](C)CO)C(=O)c2cc(NS(=O)(=O)c3ccccc3)ccc2O[C@@H]1CN(C)Cc1ccc(C(=O)Nc2ccccc2N)cc1
